# Test results from PubChem BioAssay (EPA / NIEHS).
# Results filed as inconclusive are left out. Active and inactive are the calls of the source. The calls were made as follows, unless noted: active = hit-call score of the fitted dose curve at least 0.9, where 1 is the maximum; inactive = score below 0.9.
# Assays:
# [1] = read-out: Monokine induced gamma interferon (MIG), CXCL9 (gene 4283); assay: BSK_3C_MIG: BioMAP Diversity Plus: 3C Assay for Monokine induced gamma interferon (MIG) Biomarker Activity (AID 2283021); conditions: primary human endothelial cells (HUVEC); actives raise or lower the signal;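 as to AC50: MIG protein level measured by immunoassay in the treated endothelial cultures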
# Procedure, shortened: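 After 24 h of treatment, human umbilical vein endothelial cultures (3C system) had their MIG biomarker level determined by ELISA, with DMSO serving as negative control.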
# [2] = BSK_3C_SRB: Viability Assessment in the BioMAP Diversity Plus: 3C Assay (AID 2283023); conditions: primary human endothelial cells (HUVEC);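 also: fitted both ways against DMSO so a hit may be signal rise or drop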
# Procedure, shortened: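 Human umbilical vein endothelial cells in the 3C system, treated 24 h. Total protein measured by 0.1% sulforhodamine B staining after 10% TCA fixation, read at 560 nm; bidirectional fit versus DMSO.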
# [3] = read-out: Matrix Metallopeptidase 1 (MMP1), MMP1 (gene 4312); assay: BSK_BE3C_MMP1: BioMAP Diversity Plus: BE3C Assay for Matrix Metallopeptidase 1 (MMP1) Biomarker Activity (AID 2283024); conditions: primary human bronchial epithelial cells; actives raise or lower the signal
# Procedure, shortened: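 Dose cells, wait 24 h, run MMP1 ELISA; cells are human bronchial epithelial primaries. Both increases and decreases relative to DMSO counted.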
# [4] = BSK_3C_Vis: BioMAP Diversity Plus: 3C Assay for Morphology Visualization (AID 2283025); conditions: primary human endothelial cells (HUVEC);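 also: fitted both ways so gain or loss versus DMSO counts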;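 as to AC50: light microscopy image of cell morphology used as background control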
# Procedure, shortened: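 Endothelial cells from human umbilical vein were treated with test chemicals for 24 h and inspected by light microscopy for changes in cell conformation.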
# [5] = read-out: Pselectin, SELP (gene 6403); assay: BSK_4H_Pselectin: BioMAP Diversity Plus: 4H Assay for Pselectin Biomarker Activity (AID 2283026); conditions: primary human endothelial cells (HUVEC); actives raise or lower the signal
# Procedure, shortened: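 Human vascular endothelium from umbilical vein; P-selectin measured by ELISA at 24 h post-dose, with cytotoxicity checked by sulforhodamine B total-protein staining in parallel cultures (0.1% SRB after 10% TCA fixation, read at 560 nm).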
# [6] = BSK_4H_SRB: Viability Assessment in the BioMAP Diversity Plus: 4H Assay (AID 2283027); conditions: primary human endothelial cells (HUVEC);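 also: cells exposed to compound for 24 h before staining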;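 as to AC50: curves fitted both ways versus DMSO so AC50 may be loss or gain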
# Procedure, shortened: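 Human umbilical vein endothelial cells were dosed with chemical and, after 24 h, fixed with 10% TCA, stained with 0.1% sulforhodamine B, and read at 560 nm to give total protein as a cytotoxicity measure. Bidirectional fitting relative to DMSO control.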
# [7] = BSK_BE3C_SRB: Viability Assessment in the BioMAP Diversity Plus: BE3C Assay (AID 2283028); conditions: primary human bronchial epithelial cells;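 as to AC50: fitted both ways so AC50 may mark signal gain or loss versus DMSO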
# Procedure, shortened: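 Human bronchial epithelial primary cells in confluent culture, 24 h after chemical dosing; total protein by 0.1% SRB staining after 10% TCA fixation, read at 560 nm. Bidirectional fitting versus DMSO baseline.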
# [8] = read-out: Thrombomodulin, THBD (gene 7056); assay: BSK_3C_Thrombomodulin: BioMAP Diversity Plus: 3C Assay for Thrombomodulin Biomarker Activity (AID 2283029); conditions: primary human endothelial cells (HUVEC); actives raise or lower the signal
# Procedure, shortened: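 Thrombomodulin ELISA, human primary HUVEC, 24 h post-dose; data fitted in both directions relative to DMSO.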
# [9] = read-out: Vascular endothelial growth factor receptor 2 (Homo sapiens) (UniProt P35968); assay: BSK_4H_VEGFRII: BioMAP Diversity Plus: 4H Assay for Vascular endothelial growth factor receptor 2 (VEGFR2) Biomarker Activity (AID 2283031); conditions: primary human endothelial cells (HUVEC); actives raise or lower the signal;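 as to AC50: cell-surface VEGFR2 protein level quantified by ELISA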
# Procedure, shortened: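 Primary human umbilical vein endothelial cells (4H system), 24 h exposure; cell-surface VEGFR2 measured by ELISA. Bidirectional fitting versus DMSO; cytotoxicity checked in parallel by SRB total-protein staining.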
# [10] = read-out: Human Leukocyte Antigen - DR isotype (HLADR), HLA-DRA (gene 3122); assay: BSK_BE3C_HLADR: BioMAP Diversity Plus: BE3C Assay for Human Leukocyte Antigen - DR isotype (HLADR) Biomarker Activity (AID 2283032); conditions: primary human bronchial epithelial cells; actives raise or lower the signal
# Procedure, shortened: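 Signal came from an ELISA for HLA-DR in human bronchial epithelial primary cells harvested 24 h after treatment; gain- and loss-of-signal fitting used DMSO controls as reference.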
# [11] = read-out: Vascular cell adhesion molecule 1 (VCAM1), VCAM1 (gene 7412); assay: BSK_4H_VCAM1: BioMAP Diversity Plus: 4H Assay for Vascular cell adhesion molecule 1 (VCAM1) Biomarker Activity (AID 2283033); conditions: primary human endothelial cells (HUVEC); actives raise or lower the signal;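 as to outcome: cell-surface VCAM-1 protein measured by ELISA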
# Procedure, shortened: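 Endpoint derived from bidirectional fitting against DMSO controls of VCAM-1 ELISA signal in umbilical vein endothelial cells sampled at 24 h following treatment.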
# [12] = read-out: Interferon-gamma inducible Protein 10 (IP10), CXCL10 (gene 3627); assay: BSK_BE3C_IP10: BioMAP Diversity Plus: BE3C Assay for Interferon-gamma inducible Protein 10 (IP10) Biomarker Activity (AID 2283034); conditions: primary human bronchial epithelial cells; actives raise or lower the signal
# Procedure, shortened: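 Using primary human bronchial epithelial cultures, the assay captures IP-10 by ELISA one day (24 h) after exposure. Parallel SRB staining of total protein flags overt cytotoxicity. Fits run bidirectionally relative to DMSO.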
# [13] = read-out: Monokine induced gamma interferon (MIG), CXCL9 (gene 4283); assay: BSK_BE3C_MIG: BioMAP Diversity Plus: BE3C Assay for Monokine induced gamma interferon (MIG) Biomarker Activity (AID 2283035); conditions: primary human bronchial epithelial cells; actives raise or lower the signal;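 as to outcome: MIG protein measured by ELISA in BE3C cultures after 24 h of dosing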
# Procedure, shortened: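 ELISA read-out of MIG in human lung bronchial epithelial primary cultures, 24 h post-dosing. Bidirectional curve fit vs DMSO baseline.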
# [14] = read-out: Transforming growth factor beta 1 (TGFb1), TGFB1 (gene 7040); assay: BSK_BE3C_TGFb1: BioMAP Diversity Plus: BE3C Assay for Transforming growth factor beta 1 (TGFb1) Biomarker Activity (AID 2283036;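 as to outcome: TGF-b1 protein level measured by ELISA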); conditions: primary human bronchial epithelial cells; actives raise or lower the signal
# Procedure, shortened: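 In this human primary bronchial epithelial system, an ELISA quantified TGF-b1 one day after dosing. Endpoint changes in either direction were fitted relative to DMSO.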
# [15] = read-out: Plasminogen activator inhibitor-1 (PAI1), SERPINE1 (gene 5054); assay: BSK_BE3C_PAI1: BioMAP Diversity Plus: BE3C Assay for Plasminogen activator inhibitor-1 (PAI1) Biomarker Activity (AID 2283037); conditions: primary human bronchial epithelial cells; actives raise or lower the signal
# Procedure, shortened: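 PAI-1 biomarker levels in treated human bronchial epithelial cells are determined by ELISA at 24 h. Both increases and decreases relative to DMSO are fitted.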
# [16] = read-out: urokinase plasminogen activator (uPA), PLAU (gene 5328); assay: BSK_BE3C_uPA: BioMAP Diversity Plus: BE3C Assay for urokinase plasminogen activator (uPA) Biomarker Activity (AID 2283038); conditions: primary human bronchial epithelial cells; actives raise or lower the signal;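 as to outcome: uPA protein level quantified by ELISA in cell cultures; uPA read one day after compound addition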
# Procedure, shortened: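 Primary human bronchial epithelial cells, uPA measured by ELISA 24 h after dosing. Bidirectional change relative to DMSO; cytotoxicity checked in parallel cultures by sulforhodamine B total-protein staining.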
# [17] = read-out: Urokinase-type plasminogen activator receptor (uPAR), PLAUR (gene 5329); assay: BSK_BE3C_uPAR: BioMAP Diversity Plus: BE3C Assay for Urokinase-type plasminogen activator receptor (uPAR) Biomarker Activity (AID 2283039); conditions: primary human bronchial epithelial cells; actives raise or lower the signal;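 as to outcome: cells exposed to compound for one day before measurement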
# Procedure, shortened: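 A uPAR ELISA serves as the readout, taken 24 h after treating primary human bronchial epithelial cells. Responses in either direction are fitted against DMSO, which defines baseline activity.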
# [18] = read-out: Interleukin-6 (IL6), IL6 (gene 3569); assay: BSK_CASM3C_IL6: BioMAP Diversity Plus: CASM3C Assay for Interleukin-6 (IL6) Biomarker Activity for (AID 2283040); conditions: primary human coronary artery smooth muscle cells; actives raise or lower the signal
# [19] = read-out: Urokinase-type plasminogen activator receptor (uPAR), PLAUR (gene 5329); assay: BSK_4H_uPAR: BioMAP Diversity Plus: 4H Assay for Urokinase-type plasminogen activator receptor (uPAR) Biomarker Activity (AID 2283030); conditions: primary human endothelial cells (HUVEC); actives raise or lower the signal
# Procedure, shortened: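 Human umbilical vein endothelial cells in the 4H system, 24 h after chemical dosing. Cell-surface uPAR measured by ELISA, fitted in both directions versus DMSO; cytotoxicity checked by SRB total protein in parallel cultures.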
# [20] = molecular target: human Vitamin D Receptor (VDR), VDR (gene 7421) (UniProt P11473); assay: ATG_VDR_TRANS: Attagene TRANS-FACTORIAL HepG2 Assay for human Vitamin D Receptor (VDR) (AID 2283022; active = hit-call score of the fitted dose curve at least 0.9, where 1 is the maximum)
# human Vitamin D Receptor (VDR), VDR (gene 7421), sequence (P11473 whole entry, looked up, the tested form may be a part): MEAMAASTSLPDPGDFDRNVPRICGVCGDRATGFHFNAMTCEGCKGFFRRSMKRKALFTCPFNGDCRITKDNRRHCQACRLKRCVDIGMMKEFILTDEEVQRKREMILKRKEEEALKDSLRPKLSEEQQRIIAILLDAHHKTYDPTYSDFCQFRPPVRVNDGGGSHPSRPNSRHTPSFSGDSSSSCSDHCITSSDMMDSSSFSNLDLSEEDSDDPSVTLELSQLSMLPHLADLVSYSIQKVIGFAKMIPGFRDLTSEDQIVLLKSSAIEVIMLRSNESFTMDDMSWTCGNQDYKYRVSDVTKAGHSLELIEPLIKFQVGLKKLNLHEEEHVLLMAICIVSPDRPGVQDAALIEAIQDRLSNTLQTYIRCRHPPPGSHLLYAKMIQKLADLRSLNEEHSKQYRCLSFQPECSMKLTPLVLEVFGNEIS
# Procedure, shortened: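 HepG2 cells were transiently transfected with GAL4-UAS reporter units and a chimeric VDR-Gal4 construct, then dosed for 24 hours. Reporter mRNA was quantified by RT-PCR, fluorescent labeling, HpaI digestion and capillary electrophoresis; gain of signal analysed vs DMSO.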
smiles,measurement,setting,value
O=[N+]([O-])c1ccc(O)cc1,outcome,[1],inactive
same,outcome,[2],inactive
same,outcome,[3],inactive
same,outcome,[4],inactive
same,outcome,[5],inactive
same,outcome,[6],inactive
same,outcome,[7],inactive
same,outcome,[8],inactive
same,outcome,[9],inactive
same,outcome,[10],inactive
same,outcome,[11],inactive
same,outcome,[12],inactive
same,outcome,[13],inactive
same,outcome,[14],inactive
same,outcome,[15],inactive
same,outcome,[16],inactive
same,outcome,[17],inactive
same,outcome,[18],inactive
N#C[C@@H]1CC(F)(F)CN1C(=O)CNC1CC2CCC(C1)N2c1ncccn1 (stereo partly specified),outcome,[1],inactive
same,AC50,[2],8.06 µM (active)
same,outcome,[3],inactive
same,AC50,[4],5.57 µM (active)
same,outcome,[5],inactive
same,outcome,[6],inactive
same,outcome,[7],inactive
same,outcome,[8],inactive
same,outcome,[19],inactive
same,outcome,[9],inactive
same,outcome,[10],inactive
same,outcome,[11],inactive
same,outcome,[12],inactive
same,outcome,[13],inactive
same,outcome,[14],inactive
same,outcome,[15],inactive
same,outcome,[16],inactive
same,outcome,[17],inactive
same,outcome,[18],inactive
Oc1cc2ccccc2c2ccccc12,AC50,[1],11.3 µM (active)
same,AC50,[2],15.4 µM (active)
same,AC50,[3],27.9 µM (active)
same,AC50,[4],13.3 µM (active)
same,AC50,[5],9.99 µM (active)
same,AC50,[6],16.6 µM (active)
same,AC50,[7],28.8 µM (active)
same,AC50,[8],9.55 µM (active)
same,AC50,[19],13.2 µM (active)
same,AC50,[9],30.1 µM (active)
same,AC50,[10],13.8 µM (active)
same,AC50,[11],8.16 µM (active)
same,AC50,[13],28.8 µM (active)
same,AC50,[14],13.9 µM (active)
same,AC50,[15],24.9 µM (active)
same,AC50,[16],13.9 µM (active)
same,AC50,[17],27.6 µM (active)
same,AC50,[18],8.56 µM (active)
CCc1ccc(CCOc2ccc(CC3SC(=O)NC3=O)cc2)nc1 (stereo unspecified),outcome,[1],inactive
same,outcome,[2],inactive
same,outcome,[3],inactive
same,outcome,[4],inactive
same,outcome,[5],inactive
same,outcome,[6],inactive
same,outcome,[7],inactive
same,outcome,[8],inactive
same,outcome,[9],inactive
same,outcome,[10],inactive
same,outcome,[11],inactive
same,outcome,[12],inactive
same,outcome,[13],inactive
same,outcome,[15],inactive
same,outcome,[16],inactive
same,outcome,[17],inactive
same,outcome,[18],inactive
CCCCCCCCC(=O)O,outcome,[1],inactive
same,outcome,[2],inactive
same,outcome,[3],inactive
same,outcome,[4],inactive
same,outcome,[5],inactive
same,outcome,[6],inactive
same,outcome,[7],inactive
same,outcome,[8],inactive
same,outcome,[9],inactive
same,outcome,[10],inactive
same,outcome,[11],inactive
same,outcome,[13],inactive
same,outcome,[15],inactive
same,outcome,[16],inactive
same,outcome,[17],inactive
same,outcome,[18],inactive
CCc1nn(C2CCCCC2)c2cc(C3(C#N)CCC(C(=O)O)CC3)ccc12 (stereo unspecified),outcome,[1],inactive
same,AC50,[2],5.08 µM (active)
same,outcome,[3],inactive
same,AC50,[4],39 µM (active)
same,AC50,[5],4.25 µM (active)
same,AC50,[6],5.87 µM (active)
same,outcome,[7],inactive
same,outcome,[8],inactive
same,outcome,[9],inactive
same,AC50,[10],31 µM (active)
same,AC50,[11],27 µM (active)
same,AC50,[13],28 µM (active)
same,AC50,[15],4.33 µM (active)
same,AC50,[16],3.48 µM (active)
same,AC50,[17],5.01 µM (active)
same,AC50,[18],11.1 µM (active)
Cc1cc(CCN2CCN(c3nsc4ccccc34)CC2)cc2c1NC(=O)CC2(C)C,AC50,[1],35.8 µM (active)
same,outcome,[20],inactive
same,AC50,[2],26.5 µM (active)
same,AC50,[3],31.2 µM (active)
same,AC50,[4],16.3 µM (active)
same,AC50,[5],16.5 µM (active)
same,AC50,[6],20 µM (active)
same,AC50,[7],32.4 µM (active)
same,AC50,[8],4.31 µM (active)
same,outcome,[9],inactive
same,AC50,[10],28.9 µM (active)
same,AC50,[11],22.3 µM (active)
same,AC50,[12],30.4 µM (active)
same,AC50,[13],34.4 µM (active)
same,AC50,[15],32.6 µM (active)
same,AC50,[16],31.3 µM (active)
same,AC50,[17],31.2 µM (active)
